Assay results taken from PubChem BioAssay (Tox21).
Records with an inconclusive call do not appear. Calls of active or inactive are those of the source. Unless noted, calls come from the whole dose curve; as a rule, active = well fitted curve in the direction sought with a large enough effect in the repeat runs; inconclusive = weak or mixed curves; inactive = no such curve, though single readings can be large; an effect the other way counts as inactive or inconclusive.

Tests used:
[1] = qHTS assay to identify small molecule agonists of the hypoxia (HIF-1) signaling pathway - cell viability counter screen (AID 1224844; calls by dose curve; note: nearly all actives have a fitted effect of over 50% in size)
How it was run: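 ME-180 HRE-bla cells, 2,000/well, 0.5% dialyzed FBS; 5 hr settle, 17 hr compound at 37C/5% CO2; CCF4-AM reporter read first, then CellTiter-Glo luminescence after 30 min RT.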

[2] = qHTS assay to identify small molecule agonists of H2AX (AID 1224845; active = well fitted activation curve with a large enough effect in the signal ratio in the repeat runs, not every such curve was filed as active; the % refers to the signal ratio)
How it was run: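 Wild-type CHO-K1 cells plated overnight, then exposed 3 hr at 37C to compounds at 15 concentrations (0.76% DMSO). Lysed, then HTRF anti-pH2AX(S139)-cryptate/anti-H2AX-d2 detection after 24 hr at room temperature; emissions 665 and 620 nm.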

[3] = qHTS assay to identify small molecule agonists of H2AX - cell viability counter screen (AID 1224847; calls by dose curve; note: nearly all actives have a fitted effect of over 30% in size; note: potency is the fitted concentration of half-maximal effect)
How it was run: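 CHO-K1 wt, 1000 cells/well, o/n 37C; cpds 15 conc, 3 h 37C, 0.76% DMSO; CellTiter-Glo, 30 min RT, luminescence.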

[4] = qHTS RealTime-Glo MT Cell Viability Assay in HepG2 cells - 24 hour (AID 1224867); note: nearly all actives have a fitted effect of over 50% in size
How it was run: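 Cell number in HepG2 cultures estimated from NanoLuc luminescence generated by metabolic reduction of a prosubstrate by living cells. The homogeneous, nonlytic format allowed repeated reads at 0, 8, 16, 24, 32 and 40 h of compound exposure.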

[5] = qHTS RealTime-Glo MT Cell Viability Assay in HEK293 cells - 32 hour (AID 1224868); note: nearly all actives have a fitted effect of over 50% in size; note: potency is the fitted concentration of half-maximal effect
How it was run: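 Homogeneous bioluminescent viability format in HEK293 cells (600 cells/well). Following 5 h at 37 C/5% CO2, 23 nL compound was pintooled; the signal was measured repeatedly during 40 h incubation.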

[6] = A CellTox Green Cytotoxicity Assay to monitor cytotoxicity in HEK293 cells - 0 hour (AID 1224869); note: nearly all actives have a fitted effect of over 50% in size
How it was run: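 Nonlytic real-time cytotoxicity: HEK293 + CellTox Green reagent plated, 5 h preincubation, pintool compound addition (23 nL in DMSO), 37 C for 40 h, fluorescence measured at successive time points.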

[7] = qHTS RealTime-Glo MT Cell Viability Assay in HepG2 cells - 40 hour (AID 1224870); note: nearly all actives have a fitted effect of over 50% in size
How it was run: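 HepG2 cells mixed with RealTime-Glo MT reagents (NanoLuc plus cell-permeant prosubstrate) were seeded at 600 cells/well, incubated 5 h at 37 C/5% CO2, then pinned with compounds in DMSO; nonlytic luminescence tracked viability during 40 h treatment.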

[8] = qHTS assay to identify small molecule agonists of the hypoxia (HIF-1) signaling pathway (AID 1224846; active = well fitted activation curve with a large enough effect in the signal ratio in the repeat runs, not every such curve was filed as active; the % refers to the signal ratio)
How it was run: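 Cell line: CellSensor HRE-bla ME-180; 2,000 cells/well; 0.5% dialyzed FBS; 5 h preincubation; DMSO compound pin transfer; 17 h, 37C, 5% CO2; CCF4-AM added; bla FRET signal scored for activation.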

[9] = qHTS assay to identify small molecule antagonists of the estrogen related receptor (ERR) signaling pathway from Tox21 library (AID 1224848); note: nearly all actives have a fitted effect of over 50% in size
How it was run: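 Screening used an ERR reporter line supplied by NTP, exposed for 18 h at 37 C to library compounds delivered in DMSO. Signal was luciferase luminescence developed with ONE-Glo at room temperature for 30 min.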

[10] = qHTS assay to identify small molecule agonists of the estrogen related receptor (ERR) signaling pathway from Tox21 library (AID 1224849; calls by dose curve; note: nearly all actives have a fitted effect of over 15% in size); conditions: ERR reporter cell line, ONE-Glo luciferase, 18 h; at 92.4 µM (top of the series) unless noted
How it was run: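 ERR cells, 6 h pre-incubation 37 C/5% CO2; cpd in DMSO pinned; 18 h 37 C; ONE-Glo added, 30 min RT; luminescence read. Agonist mode, qHTS.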
% is set by controls: 0 for no effect and ±100 for the full control effect.

CC1=C(C(=O)O)N2C(=O)[C@@H](NC(=O)[C@H](N)c3ccc(O)cc3)[C@H]2SC1
inactive: outcome [1] | outcome [2] | Potency [3] | outcome [4] | Potency [5] | outcome [6] | outcome [7]

COc1ccc2c(c1)C(=O)N(CCc1ccc(S(=O)(=O)NC(=O)NC3CCCCC3)cc1)C(=O)C2(C)C
inactive: outcome [2] | outcome [8] | Potency [3] | outcome [4] | outcome [6] | outcome [7]

Cc1cc(NC(=O)C2=C(O)c3ccccc3S(=O)(=O)N2C)no1
inactive: outcome [1] | Potency [3] | outcome [4] | Potency [5] | outcome [6] | outcome [7]

CCCCOCCOC(=O)COc1nc(Cl)c(Cl)cc1Cl
inactive: outcome [2] | Potency [3] | Potency [9] | activity change, positive = activation [10] 0.145% | outcome [4] | Potency [5] | outcome [6] | outcome [7]

O=P(O)(O)OP(=O)(O)O
inactive: outcome [1] | outcome [2] | Potency [3] | outcome [4] | Potency [5] | outcome [6] | outcome [7]

O=C(c1ccc(O)cc1)c1ccc(O)c(O)c1O
inactive: outcome [1] | outcome [8] | Potency [3] | Potency [9] | activity change, positive = activation [10] -5.51% | outcome [6] | outcome [7]

CC(C)NCC(O)COc1ccc(COCCOC(C)C)cc1 (stereo not drawn)
inactive: outcome [1] | outcome [2] | Potency [3] | outcome [4] | Potency [5] | outcome [6] | outcome [7]

C[C@@H]1O[C@@H](O[C@@H]2[C@@H](O)[C@H](OCCc3ccc(O)c(O)c3)O[C@H](CO[C@@H]3O[C@H](CO)[C@@H](O)[C@H](O)[C@H]3O)[C@H]2OC(=O)/C=C/c2ccc(O)c(O)c2)[C@H](O)[C@H](O)[C@H]1O
inactive: outcome [1] | outcome [8] | Potency [3] | outcome [4] | outcome [6] | outcome [7]

O=C1c2ccccc2C(=O)C1c1ccccc1
inactive: outcome [1] | outcome [2] | Potency [3] | outcome [4] | Potency [5] | outcome [6] | outcome [7]

CCCC/C=C/C=C\C=O
inactive: outcome [2] | outcome [8] | outcome [4] | Potency [5] | outcome [6] | outcome [7]
active: Potency [3] 1.6 µM

Cc1cc(C(C)(C)C)c(O)c(C)c1CC1=NCCN1
inactive: outcome [1] | outcome [2] | Potency [3] | outcome [4] | outcome [6]

CCOC(=O)c1ccc(OC(=O)CCCCCN=C(N)N)cc1
inactive: outcome [1] | outcome [2] | Potency [3] | outcome [4] | Potency [5] | outcome [6] | outcome [7]

CC1(CO)CN(c2ccccc2)NC1=O (stereo not drawn)
inactive: outcome [1] | outcome [8] | Potency [3] | Potency [5] | outcome [6] | outcome [7]

CCCCCCN
inactive: outcome [1] | outcome [2] | Potency [3] | outcome [4] | Potency [5] | outcome [6] | outcome [7]

COC(=O)[C@@H]1[C@H]2C[C@H]3c4[nH]c5ccccc5c4CCN3C[C@@H]2CC[C@@H]1O
active: activity change, positive = activation [10] 33.5% [at 42.5 µM]
inactive: outcome [1] | Potency [3] | Potency [9] | outcome [4] | outcome [6] | outcome [7]

CCCCNc1ccc(C(=O)OCCN(C)C)cc1
inactive: outcome [2] | Potency [3] | Potency [5] | outcome [6] | outcome [7]

CC(C)NCC(O)COc1cccc2[nH]ccc12 (stereo not drawn)
inactive: outcome [1] | outcome [2] | Potency [3] | Potency [5] | outcome [6] | outcome [7]

CC(C(=O)O)c1ccc2c(c1)CC(=O)c1ccccc1S2 (stereo not drawn)
inactive: outcome [1] | outcome [8] | Potency [3] | Potency [9] | activity change, positive = activation [10] 4.13% [at 42.5 µM] | outcome [4] | Potency [5] | outcome [6] | outcome [7]

Cc1cc2cc3c(C)cc(=O)oc3c(C)c2o1
inactive: outcome [1] | Potency [3] | Potency [9] | activity change, positive = activation [10] 7.29% [at 42.5 µM] | outcome [4] | Potency [5] | outcome [6] | outcome [7]

CCN(CC)CC(=O)Nc1c(C)cccc1C
inactive: outcome [1] | Potency [3] | Potency [9] | outcome [4] | outcome [6] | outcome [7]

CC[C@H](C)C(=O)O[C@H]1C[C@H](O)C=C2C=C[C@H](C)[C@H](CC[C@@H](O)C[C@@H](O)CC(=O)O)[C@H]21
inactive: outcome [2] | outcome [8] | Potency [3] | outcome [4] | outcome [6] | outcome [7]

Nc1ccc2cc(S(=O)(=O)O)cc(O)c2c1
inactive: outcome [1] | outcome [8] | Potency [3] | Potency [9] | activity change, positive = activation [10] 1.3% | outcome [4] | Potency [5] | outcome [6] | outcome [7]

CCCCCCOc1ccccc1C(N)=O
inactive: outcome [2] | outcome [8] | Potency [3] | outcome [4] | outcome [6]
active: Potency [5] 16.9 µM

CCOC(=O)c1ncn2c1CN(C)C(=O)c1cc(F)ccc1-2
inactive: outcome [1] | outcome [2] | Potency [3] | outcome [4] | Potency [5] | outcome [6] | outcome [7]

CN1C(C)(C)CCCC1(C)C
inactive: outcome [1] | outcome [2] | Potency [3] | outcome [4] | Potency [5] | outcome [6] | outcome [7]

Brc1ccc(-c2ccccc2)cc1
inactive: outcome [1] | outcome [8] | Potency [3] | outcome [4] | outcome [6] | outcome [7]

O=Cc1ccc(Cl)c(Cl)c1
inactive: outcome [1] | outcome [8] | Potency [3] | outcome [4] | outcome [6] | outcome [7]

O=S(=O)(O)c1cc(O)c2ccc(Nc3ccccc3)cc2c1
inactive: outcome [1] | outcome [8] | Potency [3] | outcome [4] | Potency [5] | outcome [6] | outcome [7]
